Records with an inconclusive call do not appear. The source made the active and inactive calls. Unless noted, the call rests on the fitted dose curve.
Experiments:
[1] = Nuclear factor erythroid 2-related factor 2/antioxidant responsive element (Nrf2/ARE) small molecule agonists: qHTS cell viability counter screen in human keratinocytes (AID 1919968; active means well fitted curve in the direction sought with a large enough effect in the repeat runs; an effect the other way counts as inactive or inconclusive; further: nearly all actives have a fitted effect of over 55% in size; further: potency means the concentration at half of the fitted maximal effect)
Method in brief: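 Seed 1,500 KeratinoSens cells per well, then incubate 5 h at 37 C/5% CO2. Add compounds in DMSO and incubate 23 h. Add CellTiter-Fluor, wait 1 h and read fluorescence.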

[2] = Nuclear factor erythroid 2-related factor 2/antioxidant responsive element (Nrf2/ARE) small molecule agonists: luciferase reporter gene qHTS assay in human keratinocytes (AID 1919969); further: nearly all actives have a fitted effect of over 35% in size; further: potency means the concentration at half of the fitted maximal effect
[3] = target: Gonadotropin-releasing hormone receptor (Homo sapiens) (UniProt P30968); test: Human gonadotropin-releasing hormone receptor (GnRHR) small molecule agonists, calcium flux assay in GnRHR-HEK293 cells (AID 1920063); further: nearly all actives have a fitted effect of over 35% in size
Gonadotropin-releasing hormone receptor (Homo sapiens), sequence (P30968 whole entry, looked up): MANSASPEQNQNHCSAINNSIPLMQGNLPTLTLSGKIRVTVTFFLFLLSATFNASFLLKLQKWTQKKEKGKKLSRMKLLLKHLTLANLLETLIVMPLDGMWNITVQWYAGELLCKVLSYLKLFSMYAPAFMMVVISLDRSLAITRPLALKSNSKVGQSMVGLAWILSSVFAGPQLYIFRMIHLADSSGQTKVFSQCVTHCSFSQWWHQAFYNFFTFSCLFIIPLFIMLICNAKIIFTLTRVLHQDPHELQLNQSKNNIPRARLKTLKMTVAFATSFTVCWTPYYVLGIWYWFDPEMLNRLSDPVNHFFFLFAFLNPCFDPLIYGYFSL
Method in brief: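 Cells: HEK293 stably expressing human GnRHR. Steps: overnight (18 h) culture, 1 h calcium dye loading at 37 C, compound addition, kinetic fluorescence read at 480/540 nm. Each compound tested at 15 concentrations in triplicate.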

[4] = target: KiSS-1 receptor (Homo sapiens) (UniProt Q969F8); test: Human kisspeptin (KISS1R) small molecule agonists, calcium flux assay in KISS1R-HEK293 cells (AID 1920064; active means well fitted curve in the direction sought with a large enough effect in the repeat runs; an effect the other way counts as inactive or inconclusive)
KiSS-1 receptor (Homo sapiens), sequence (Q969F8 whole entry, looked up): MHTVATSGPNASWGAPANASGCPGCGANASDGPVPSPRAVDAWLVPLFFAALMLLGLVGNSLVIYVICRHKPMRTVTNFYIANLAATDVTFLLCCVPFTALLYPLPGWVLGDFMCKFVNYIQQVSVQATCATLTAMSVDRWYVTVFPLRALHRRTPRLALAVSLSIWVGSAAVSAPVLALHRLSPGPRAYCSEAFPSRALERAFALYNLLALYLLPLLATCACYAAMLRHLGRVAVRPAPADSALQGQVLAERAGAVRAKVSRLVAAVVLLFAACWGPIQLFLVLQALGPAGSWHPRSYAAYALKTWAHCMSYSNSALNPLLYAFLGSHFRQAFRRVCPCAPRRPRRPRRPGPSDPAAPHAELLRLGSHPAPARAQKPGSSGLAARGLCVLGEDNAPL
Method in brief: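 Cells plated and incubated 18 h; dye added, 1 h at 37 C; compounds in DMSO pinned in; signal read at 480/540 nm every second for 3 min. Each compound tested at 15 concentrations in triplicate.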

[5] = G protein-coupled receptor (GPCR) small molecule agonists, calcium flux assay: HEK293 wild type cell line counter screen (AID 1920065)
Method in brief: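 Counter-screen of the Tox21 10K library for non-specific calcium release: dye-loaded cells received compounds in DMSO and were monitored by kinetic fluorescence (480/540 nm, 3 min). Fifteen concentrations, run in triplicate.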

[6] = p53 small molecule agonists, cell-based qHTS assay with human liver microsomes: qHTS cell viability counter screen (AID 1963579); further: nearly all actives have a fitted effect of over 45% in size
Method in brief: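 p53RE-bla cells, 4,000/well, dosed 5 hours after plating, with human liver microsomes (0.5 mg/mL final) plus NADPH (0.5 mg/mL final), 16 hours at 37 C. Viability read as CellTiter-Glo luminescence after 30 min at room temperature.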

[7] = target: 5-hydroxytryptamine receptor 2A (Homo sapiens) (UniProt P28223); test: 5-hydroxytryptamine receptor 2A (HTR2A) small molecule antagonists, cell-based qHTS assay (AID 1963586); further: nearly all actives have a fitted effect of over 45% in size
5-hydroxytryptamine receptor 2A (Homo sapiens), sequence (P28223 whole entry, looked up): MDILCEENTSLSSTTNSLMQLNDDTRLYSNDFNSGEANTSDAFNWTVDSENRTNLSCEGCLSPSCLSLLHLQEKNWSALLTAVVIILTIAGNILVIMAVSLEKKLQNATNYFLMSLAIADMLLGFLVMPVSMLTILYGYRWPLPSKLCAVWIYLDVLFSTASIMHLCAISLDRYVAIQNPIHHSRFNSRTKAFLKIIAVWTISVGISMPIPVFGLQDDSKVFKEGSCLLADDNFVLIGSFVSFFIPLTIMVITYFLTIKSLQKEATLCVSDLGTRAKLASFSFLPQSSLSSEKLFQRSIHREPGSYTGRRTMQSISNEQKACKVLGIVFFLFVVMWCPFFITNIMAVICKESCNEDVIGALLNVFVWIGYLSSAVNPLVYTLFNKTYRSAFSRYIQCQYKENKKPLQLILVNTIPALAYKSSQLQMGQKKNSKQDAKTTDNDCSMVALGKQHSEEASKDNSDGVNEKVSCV
Method in brief: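 Antagonist-mode intracellular calcium assay: DOI (4 nM) added after 5 min compound pre-incubation at room temperature to dye-loaded HTR2A-CHO cells. Fluorescence followed for 3 min, sampled every second.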

[8] = target: 5-hydroxytryptamine receptor 2A (Homo sapiens) (UniProt P28223); test: 5-hydroxytryptamine receptor 2A (HTR2A) small molecule agonists, cell-based qHTS assay (AID 1963587); further: nearly all actives have a fitted effect of over 30% in size; further: potency means the concentration at half of the fitted maximal effect
Method in brief: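 Kinetic calcium-flux fluorescence (2 min, 1 sec intervals) after compound addition in agonist mode. HTR2A-CHO cells were cultured 18 h, then dye-loaded 1 h at 37 C.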

[9] = target: Muscarinic acetylcholine receptor M1 (Homo sapiens) (UniProt P11229); test: Cholinergic receptor muscarinic 1 (CHRM1) small molecule antagonists, cell-based qHTS assay (AID 1963588); further: nearly all actives have a fitted effect of over 40% in size
Muscarinic acetylcholine receptor M1 (Homo sapiens), sequence (P11229 whole entry, looked up): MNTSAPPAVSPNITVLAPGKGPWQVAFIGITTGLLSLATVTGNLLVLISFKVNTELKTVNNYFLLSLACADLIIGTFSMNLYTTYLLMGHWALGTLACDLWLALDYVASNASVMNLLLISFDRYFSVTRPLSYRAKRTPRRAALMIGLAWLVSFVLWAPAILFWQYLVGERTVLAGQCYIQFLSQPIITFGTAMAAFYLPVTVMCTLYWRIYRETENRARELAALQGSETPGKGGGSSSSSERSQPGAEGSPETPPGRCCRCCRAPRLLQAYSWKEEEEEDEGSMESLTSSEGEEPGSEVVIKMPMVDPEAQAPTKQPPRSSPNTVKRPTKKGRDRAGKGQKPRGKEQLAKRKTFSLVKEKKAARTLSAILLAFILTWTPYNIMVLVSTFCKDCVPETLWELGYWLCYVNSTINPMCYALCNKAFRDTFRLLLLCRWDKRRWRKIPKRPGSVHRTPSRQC
Method in brief: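 CHRM1-CHO calcium-flux assay, antagonist mode. Cells were seeded 18 h, dye-loaded 1 h at 37 C and given compound for 5 min at RT, then acetylcholine was added at 50nM. FDSS fluorescence was read 3 min; 15 concentrations, three runs.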

[10] = target: Muscarinic acetylcholine receptor M1 (Homo sapiens) (UniProt P11229); test: Cholinergic receptor muscarinic 1 (CHRM1) small molecule agonists, cell-based qHTS assay (AID 1963589); further: nearly all actives have a fitted effect of over 35% in size
Method in brief: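 Agonist-mode qHTS in CHO cells stably carrying human muscarinic M1. Intracellular calcium is tracked by fluorescence every second after compound transfer; each compound runs at 15 concentrations in three independent runs.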

[11] = cAMP Responsive Elements (CRE) small molecule agonists, cell-based qHTS assay (AID 1963590)
Method in brief: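 Agonist mode qHTS in CRE-bla HEK 293T cells: compounds dosed from DMSO for 3 h at 37 C/5% CO2, followed by LiveBLAzer B/G FRET substrate for 2 h at room temperature.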

[12] = cAMP Responsive Elements (CRE) small molecule antagonists, cell-based qHTS assay (AID 1963591; active means well fitted inhibition curve with a large enough effect in the signal ratio in the repeat runs, not every such curve was filed as active; the % refers to the signal ratio)
Method in brief: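 Antagonist mode: test compounds are co-incubated with the adenylyl cyclase activator NKH477 (0.25 uM final) on CRE-bla HEK293T cells for 3 h at 37 °C, followed by LiveBLAzer substrate loading.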

[13] = target: Beta-2 adrenergic receptor (Homo sapiens) (UniProt P07550); test: Adrenergic beta2 receptor (ADRB2) small molecule antagonists, cell-based qHTS assay (AID 1963592); further: series mostly up to about 92 µM; nearly all actives have a fitted effect of over 50% in size
Beta-2 adrenergic receptor (Homo sapiens), sequence (P07550 whole entry, looked up): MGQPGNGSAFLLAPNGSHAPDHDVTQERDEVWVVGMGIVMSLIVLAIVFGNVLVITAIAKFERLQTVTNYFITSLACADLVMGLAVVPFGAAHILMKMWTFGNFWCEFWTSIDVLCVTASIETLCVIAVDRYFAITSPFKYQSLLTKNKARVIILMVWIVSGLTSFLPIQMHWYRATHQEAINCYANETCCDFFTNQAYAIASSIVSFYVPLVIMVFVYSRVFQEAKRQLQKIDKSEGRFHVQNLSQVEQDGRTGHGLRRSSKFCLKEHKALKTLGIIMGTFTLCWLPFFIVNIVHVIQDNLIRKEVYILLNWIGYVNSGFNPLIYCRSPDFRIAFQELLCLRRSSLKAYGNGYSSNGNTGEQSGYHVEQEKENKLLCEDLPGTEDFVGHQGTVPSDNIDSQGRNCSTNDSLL
Method in brief: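 Cells (CHO, stable ADRB2 overexpression) incubated 18-20hr at 37C; compounds added from DMSO; agonist mix (1nM isoproterenol, 100uM IBMX, 25uM Ro-20-1724) added; 0.5hr RT; d2-cAMP and anti-cAMP-cryptate added; 1hr RT; 665/615 nm read.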

[14] = target: Beta-2 adrenergic receptor (Homo sapiens) (UniProt P07550); test: Adrenergic beta2 receptor (ADRB2) small molecule agonists, cell-based qHTS assay (AID 1963593);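 further: CHO cells stably overexpressing human ADRB2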
Method in brief: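 CHO cells stably over-expressing ADRB2 were plated overnight at 37C, then dosed with compounds plus a stimulation mix containing 100uM IBMX and 25uM Ro-20-1724 for 0.5hr at room temperature. cAMP was measured by HTRF competition, 1hr.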

[15] = target: D(2) dopamine receptor (Homo sapiens) (UniProt P14416); test: Dopamine D2 receptor (DRD2) small molecule agonists, cell-based qHTS assay (AID 1963594); further: nearly all actives have a fitted effect of over 35% in size
D(2) dopamine receptor (Homo sapiens), sequence (P14416 whole entry, looked up): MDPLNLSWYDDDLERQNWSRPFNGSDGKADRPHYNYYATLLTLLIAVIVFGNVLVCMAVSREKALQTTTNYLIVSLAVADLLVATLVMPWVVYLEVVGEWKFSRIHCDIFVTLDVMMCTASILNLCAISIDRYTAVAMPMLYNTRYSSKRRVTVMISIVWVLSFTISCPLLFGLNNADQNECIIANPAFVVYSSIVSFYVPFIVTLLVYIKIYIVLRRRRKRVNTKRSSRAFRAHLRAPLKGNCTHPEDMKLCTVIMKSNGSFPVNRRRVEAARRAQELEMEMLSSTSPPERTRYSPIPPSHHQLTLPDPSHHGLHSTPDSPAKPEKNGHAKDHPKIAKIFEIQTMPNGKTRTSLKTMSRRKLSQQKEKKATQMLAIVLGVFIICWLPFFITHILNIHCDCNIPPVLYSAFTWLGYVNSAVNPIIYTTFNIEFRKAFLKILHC
Method in brief: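 cAMP accumulation in DRD2-HEK293 cells measured by HTRF after 1 h detection; compounds added 10 min before NKH477 (200nM […]) forskolin-analogue stimulation, 30 min at room temperature, with Ro20-1724 present at 0.1 mM final.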

[16] = target: D(2) dopamine receptor (Homo sapiens) (UniProt P14416); test: Dopamine D2 receptor (DRD2) small molecule antagonists, cell-based qHTS assay (AID 1963595; active means well fitted inhibition curve with a large enough effect in the signal ratio in the repeat runs, with a control signal flat; the % refers to the signal ratio)
Method in brief: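 Stable D2 receptor HEK293 line, 24 h after seeding. Compound preincubated 10 min, then quinpirole (12 nM) with forskolin analogue NKH477 (200 nM), 30 min, room temperature. Detection by time-resolved FRET of cAMP.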

[17] = p53 small molecule agonists, cell-based qHTS assay: qHTS cell viability counter screen (AID 1963581); further: nearly all actives have a fitted effect of over 45% in size
Method in brief: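 Cells: HCT-116 with p53 response element-driven beta-lactamase. Treatment: 16 h, 37 C, compounds in DMSO. Read: CellTiter-Glo luminescence after 30 min RT.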

[18] = p53 small molecule agonists, cell-based qHTS assay with rat liver microsomes: qHTS cell viability counter screen (AID 1963580); further: nearly all actives have a fitted effect of over 45% in size
Method in brief: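 Intracellular ATP, by CellTiter-Glo luminescence, defines viability. HCT-116 p53RE-bla cells, 4,000 per well, were compound-treated in the presence of rat liver microsomes and NADPH for 16 h at 37 C.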

[19] = p53 small molecule agonists, cell-based qHTS assay (AID 1963582; active means well fitted activation curve with a large enough effect in the signal ratio in the repeat runs, not every such curve was filed as active; the % refers to the signal ratio)
Method in brief: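 Quantitative HTS in p53RE-bla cells: after a 5 h settling period, compounds delivered in DMSO were left on cells for 16 h at 37 C, and reporter induction was measured as fluorescence following 2 h substrate loading.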
On the % scale 0 is the no-effect control and ±100 the full control effect.

CCCCOCC(C)OCC(C)O (stereo not drawn)
inactive: Potency [1] | Potency [2] | Potency [3] | Potency [4] | Potency [5] | Potency [6] | Potency [7] | Potency [8] | Potency [9] | Potency [10] | Potency [11] | Potency [12] | Potency [13] | Potency [14] | Potency [15] | Potency [16]

CCO[Si](CCCSSSSCCC[Si](OCC)(OCC)OCC)(OCC)OCC
active: Potency [1] 61.2 µM | Potency [8] 49 µM
inactive: Potency [2] | Potency [3] | Potency [4] | Potency [5] | Potency [6] | Potency [17] | Potency [7] | Potency [9] | Potency [10] | Potency [13] | Potency [16]

COc1cc(C(C)(C)C)c(O)c(C(C)(C)C)c1
active: Potency [2] 48.6 µM
inactive: Potency [1] | Potency [3] | Potency [4] | Potency [5] | Potency [6] | Potency [17] | Potency [8] | Potency [10] | Potency [13] | Potency [14] | Potency [15] | Potency [16]

Nc1ccn([C@@H]2O[C@H](CO)[C@@H](O)C2O)c(=O)n1 (stereo partly drawn)
inactive: Potency [1] | Potency [2] | Potency [3] | Potency [4] | Potency [5] | Potency [6] | Potency [17] | Potency [11] | Potency [12] | Potency [13] | Potency [14] | Potency [15] | Potency [16]

C=Cc1ccc(C=C)cc1
inactive: Potency [1] | Potency [2] | Potency [3] | Potency [4] | Potency [5] | Potency [6] | Potency [17] | Potency [8] | Potency [9] | Potency [11] | Potency [12] | Potency [13] | Potency [15] | Potency [16]

C=C(C)C(=O)OCCCCCCCCCCCCCCCCCC
inactive: activity change, negative = cytotoxicity [1] 0.16% [at 19 µM] | activity, positive = activation [2] -9.09% [at 19 µM] | activity change [3] 1.34% [at 11.8 µM, stronger effect = higher value] | activation [4] 1.35% [at 15.8 µM] | activation [5] 0.174% [at 11.8 µM] | activity change, negative = cytotoxicity [6] -5.03% [at 13.5 µM] | activity change, negative = cytotoxicity [17] -0.723% [at 13.5 µM] | activity, negative = inhibition [7] -3.48% [at 12.7 µM] | activation [8] -0.137% [at 15.9 µM] | activity, negative = inhibition [9] -12.8% [at 12.6 µM] | activation [10] 0.19% [at 15.8 µM] | activation [11] -2.05% [at 19 µM] | activity change, negative = inhibition [12] -19.6% [at 18.9 µM] | activation [14] -0.576% [at 19 µM] | activation [15] -1.1% [at 19 µM] | activity change, negative = inhibition [16] -0.773% [at 18.9 µM]

CCO[Si](CCCS)(OCC)OCC
inactive: Potency [1] | Potency [2] | Potency [3] | Potency [4] | Potency [5] | Potency [18] | Potency [17] | Potency [19] | Potency [7] | Potency [8] | Potency [9] | Potency [12] | Potency [13] | Potency [14] | Potency [15] | Potency [16]

CC(=O)C(=O)CC(C)C
inactive: Potency [1] | Potency [2] | Potency [3] | Potency [4] | Potency [5] | Potency [18] | Potency [17] | Potency [7] | Potency [8] | Potency [9] | Potency [10] | Potency [11] | Potency [12] | Potency [13] | Potency [14] | Potency [15] | Potency [16]

Reference: PubChem BioAssay (Tox21)
